# Bioassay records (PubChem)
# This excerpt belongs to a sample that is enriched for hits.
# DT40 TDP1 CPT = qHTS for Inhibitors of human tyrosyl-DNA phosphodiesterase 1 (TDP1): qHTS in cells in presence of CPT; chicken DT40 Tdp1-/-;hTDP1 cells + 20 nM CPT, ATP luminescence, 48 h; hit rate 12% among 420,000; Potency, µM (series often up to 46.2 µM), for inactives: at the highest dose activity change, negative = growth inhibition, usual class: inhibitors; further: potency means the concentration at half of the fitted maximal effect; nearly all actives have a fitted effect of over 55% in size
#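 Chicken DT40 Tdp1-/- cells complemented with human TDP1, 400 cells/well, exposed to compounds plus 20 nM camptothecin for at least 48 h at 37 C; viability read as ATP content by CellTiter-Glo luminescence.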
# 12-LOX inh = Primary qHTS assay for inhibitors of human arachidonate 12S-lipoxygenase (ALOX12): Round 2; Polyunsaturated fatty acid lipoxygenase ALOX12 (Homo sapiens), P18054; purified 12hLO, xylenol orange hydroperoxide absorbance; Potency, µM (doses to about 108 µM), for the others: at the top dose activity change, negative = inhibition, actives largely listed as inhibitors; hit rate 1.1% among 580,000; further: potency means the concentration at half of the fitted maximal effect
# Target sequence (P18054 whole entry, looked up): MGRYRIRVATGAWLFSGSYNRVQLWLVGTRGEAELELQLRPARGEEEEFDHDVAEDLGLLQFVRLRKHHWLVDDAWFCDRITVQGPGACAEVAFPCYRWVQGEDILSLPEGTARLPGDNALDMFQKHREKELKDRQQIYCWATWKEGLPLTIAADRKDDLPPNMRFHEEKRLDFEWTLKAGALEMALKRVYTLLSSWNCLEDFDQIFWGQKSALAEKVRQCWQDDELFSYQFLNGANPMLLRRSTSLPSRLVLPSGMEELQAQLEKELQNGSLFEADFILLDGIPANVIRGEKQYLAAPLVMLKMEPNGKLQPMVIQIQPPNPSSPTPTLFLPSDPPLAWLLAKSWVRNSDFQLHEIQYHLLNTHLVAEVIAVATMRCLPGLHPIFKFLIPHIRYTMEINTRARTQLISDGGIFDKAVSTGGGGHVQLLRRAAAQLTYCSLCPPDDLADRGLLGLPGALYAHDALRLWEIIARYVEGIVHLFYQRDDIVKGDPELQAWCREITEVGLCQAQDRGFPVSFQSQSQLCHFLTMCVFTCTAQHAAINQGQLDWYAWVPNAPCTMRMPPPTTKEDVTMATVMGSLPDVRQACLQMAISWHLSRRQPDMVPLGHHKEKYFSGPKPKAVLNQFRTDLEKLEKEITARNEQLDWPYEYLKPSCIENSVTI
#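 Purified human 12hLO (150 nM final) in 25 mM Hepes, 0.01% Triton X-100, pH 7.0 was preincubated 15 min at room temperature with compound. Then 40 uM arachidonic acid was added, 30 min. Hydroperoxide was read by Fe-XO absorbance ratio 573/405 nm.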
# TDP1 cell noCPT = qHTS for Inhibitors of human tyrosyl-DNA phosphodiesterase 1 (TDP1): qHTS in cells in absence of CPT. hit rate 15% among 420,000. Potency, µM (series often up to 46.2 µM), without a hit: at the highest dose activity change, negative = growth inhibition, usual class: inhibitors. DT40 Tdp1-/- hTDP1 cells, no CPT, ATP luminescence, 48 h; further: potency means the concentration at half of the fitted maximal effect; nearly all actives have a fitted effect of over 55% in size
#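 A cellular qHTS used chicken DT40 cells lacking endogenous Tdp1 but carrying stably transfected human TDP1. Compounds were applied without camptothecin, and cell growth kinetics were judged by ATP-dependent luminescence after ≥48 hr.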
# IL-1B inflam inh = qHTS for Inhibitors of Inflammasome Signaling: IL-1-beta AlphaLISA Primary Screen; THP-1 LPS/ATP IL-1B secretion, AlphaLISA, 16 h; stronger effect = lower value; activity change, % at 57.5 µM; hit rate 4.7% among 360,000; in the data active means activity change below about -50%; inconclusive means mostly about -30% to -49%
#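 THP-1 cells pretreated 1 hr with compounds (up to 57.5 uM final), then stimulated with LPS (250 ng/mL final) plus ATP (1.25 mM final); secreted IL-1B measured by AlphaLISA after 16 hr, decreased signal indicating inhibition.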
# HT1080NT lethal = qHTS for induction of synthetic lethality in tumor cells producing 2HG: qHTS for the HT-1080-NT fibrosarcoma cell line | HT-1080-NT fibrosarcoma viability, CellTiter-Glo ATP luminescence, 48 h | Potency, µM (doses to about 46.1 µM), inactives show at the highest dose activity, negative = less viability, usual class: cytotoxic | AID 686970, 2013 | hit rate 1.6% among 360,000;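 further: NT is the 2HG producing partner of a matched IDH1 knockdown line; potency means the concentration at half of the fitted maximal effect; 0% = DMSO-treated cells and -100% = media-only wells without cells; nearly all actives have a fitted effect of over 55% in size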
#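 Toxicity toward the 2HG-producing NT line was scored as %Activity, normalised to DMSO and no-cell wells, from CellTiter-Glo luminescence after 48 hours' treatment.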
# HT1080 IDH1KD tx = qHTS for induction of synthetic lethality in tumor cells producing 2HG: qHTS for the HT-1080-IDH1KD cell line; HT-1080 IDH1 knockdown viability, ATP luminescence, 48 h; Potency, µM (titrated, usually from 46.1 µM), without a hit: at the highest dose activity, negative = toxicity, most hits filed as cytotoxic; hit rate 2% among 360,000; AID 686971, 2013;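 further: potency means the concentration at half of the fitted maximal effect; 0% = DMSO wells and -100% = cell-free medium wells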
#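 Using the IDH1-knockdown HT-1080 line run in the same batch and compound series as the NT line, viability after 48 h at 37 °C was determined by CellTiter-Glo luminescence and expressed as % activity.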
# * = called active by the depositor; i = inactive; ? = inconclusive; / = no result given; [ ] = another dose, or the depositor's remark. Unless noted, the call rests on the fitted dose curve; in most records, active means well fitted curve in the direction sought with a large enough effect; inconclusive means small, poorly fitted or top-dose-only effect, or another doubt; inactive means no such curve, though single readings can be large; an effect the other way counts as inactive or inconclusive. Unless noted, on the % scale 0 is the no-effect control and ±100 the full control effect.
SMILES,DT40 TDP1 CPT,12-LOX inh,TDP1 cell noCPT,IL-1B inflam inh,HT1080NT lethal,HT1080 IDH1KD tx
C=CCN(C)C(=O)[C@H]1CN2CCC1C[C@@H]2Cn1cc(CCO)nn1 (some centres not stated),/,38%[176 µM],/,/,/,/
O=C(CSc1oc(-c2ccccc2)nc1S(=O)(=O)c1ccc(Cl)cc1)Nc1ccc(F)cc1,10µM*,?,?,/,/,/
O=[N+]([O-])c1ccc(C(c2ccc([N+](=O)[O-])cc2)c2ccc([N+](=O)[O-])cc2)cc1,7.3µM*,-26%,12µM*,-7,?,?
O=C(c1cc(F)ccc1F)C1CCCN(Cc2cc(Cl)ccc2O)C1 (configuration not stated),?,-23%,?,-11,-27%,?
CC(C)c1ccc(C2NCc3ccccc3-n3cccc32)cc1 (configuration not stated),?,-22%,21µM*,-10,-13%,0%
OCCN1C2CCC1CC(O)(c1ccc(F)cc1)C2 (configuration not stated),1%,-4%,-4%,-8,-2%,-3%
CC(C)c1nccc(CN2CCCC3(CNC(=O)O3)C2)n1 (configuration not stated),/,30%,/,/,/,/
CCOc1cc2[nH]c(=O)n(CCCCC(=O)N3CCN(c4cccc(Cl)c4)CC3)c(=O)c2cc1OCC,2.3µM*,8%,5.2µM*,/,/,/
Cc1nc2ccccc2c(=O)n1-c1cc([N+](=O)[O-])cc([N+](=O)[O-])c1,?,-10%,?,0,-6%,-4%
COc1cc2c(cc1O)CC[C@@H]1[C@@H]2CC[C@]2(C)[C@@H](O)CC[C@@H]12,1.8µM*,/,4.6µM*,-11,?,?
Cc1nn(-c2nc3ccccc3s2)c(C)c1Oc1ccccc1O,18µM*,/,?,-79*,13µM*,13µM*
Cc1ccc(C(=O)Nc2ccccc2)cc1S(=O)(=O)N1CCCC1,/,-4%,/,/,/,/
CN1CCCCCCN(Cc2ccccn2)[C@H]2CCC[C@H]2C1=O,/,i,/,/,/,/
O=S(=O)(c1cccs1)N1C[C@@H](c2ccc(F)cc2)[C@@H]2[C@H]1C1CCN2CC1,/,-21%,/,/,/,/
Cc1ccc2cc(CNCCc3ccccc3C)c(=O)[nH]c2c1,?,-29%,18µM*,-79*,-18%,-10%
COc1cc2c(cc1OCC1CCCC1)N([S+](=O)([O-])c1cccc(C(F)(F)F)c1)CC21CCN(CC(=O)O)CC1,/,68%,/,/,/,/
COc1cccc(C(=O)C2CCCN(Cc3cccc4c3OCO4)C2)c1 (configuration not stated),?,-3%,?,4,-29%,-15%
O=C1NC(=O)C(=Cc2cccs2)C(=O)N1,18µM*,-13%,16µM*,-18,2%,-10%
Cc1cccc(NC(=O)CN2CCN(C(=O)COc3cccc(Br)c3)CC2)c1C,-28%,297%,?,-7,-1%,4%
O=C(c1ccc2c(c1)OCO2)C1CCCN(Cc2ccc(F)c(F)c2)C1 (configuration not stated),-19%,0%,-24%,0,-4%,-11%
O=C1NCN(c2ccccc2)C12CCN(C(c1ccccc1OC(F)(F)F)c1nnnn1Cc1ccccc1)CC2 (configuration not stated),?,?,-86%,0,9%,2%
CC(C)(C)c1cc2c(c(C(C)(C)C)c1)Oc1cc(C#N)c(C#N)cc1O2,/,9%,/,/,/,/
CC(C)OP(=O)(OC(C)C)C(Nc1ccc([N+](=O)[O-])cc1)c1cccc([N+](=O)[O-])c1 (configuration not stated),?,-15%,18µM*,-6,-17%,?
CCOc1cc2[nH]c(=S)n(CCCC(=O)N3CCC4(CC3)OCCO4)c(=O)c2cc1OCC,-3%,0%,-34%,6,14%,-3%
CCOC(=O)C1=C(C)N=C2c3ccccc3C(=O)C2C1c1ccc(Cl)cc1 (configuration not stated),?,?,?,-52*,?,?
SMILES,DT40 TDP1 CPT,12-LOX inh,TDP1 cell noCPT,IL-1B inflam inh,HT1080NT lethal,HT1080 IDH1KD tx
O=C(c1cccc(Cl)c1)C1CCCN(Cc2ccon2)C1 (configuration not stated),?,-5%,?,8,2%,-4%
COc1cccc(N2CCN(C(=O)C3CCN(S(=O)(=O)c4ccc5c(c4)oc(=O)n5C)CC3)CC2)c1,16µM*,6%,18µM*,-3,1%,8%
O=C(NCc1c(-n2cccc2)sc2c1CCCC2)Nc1cccc(C(F)(F)F)c1,4.1µM*,-22%,4.1µM*,/,/,/
Cc1noc(C)c1COc1ccc(CC(=O)N2CCN(CC(=O)N3CCCC3)CC2)cc1,/,-10%,/,/,/,/
COc1ccc2c(c1)C1(CCN(S(=O)(=O)c3cccc(F)c3)C1)C(=O)N2C (configuration not stated),/,-2%,/,/,/,/
CN(C)[C@@H]1CN(C(=O)Cc2cccnc2)CCC1(O)c1ccccc1 (some centres not stated),/,12%,/,/,/,/
Cn1nccc1CN1CCC2(CC1)C(=O)Nc1ccccc12,/,3%[12.5 µM],/,/,/,/
CCSc1nc2n(n1)C(c1ccc(Cl)cc1Cl)C(C(=O)Nc1ccccc1C)=C(C)N2 (configuration not stated),18µM*,-11%,13µM*,/,/,/
COc1ccc(-c2c(C(F)(F)F)oc3cc(OC(=O)N(C)C)ccc3c2=O)cc1,/,-18%,/,/,/,/
COc1ccc(CNCCc2ccc(Cl)cc2)c(OC)c1OC,16µM*,?,9.2µM*,-17,-13%,-2%
CCOc1cccc(=NC2CCCCC2)c2c(C)n(C)c(C)c12,4.1µM*,-5%,2.6µM*,-97*,21µM*,13µM*
N#CC(C#N)=NNc1ccc(OC(F)(F)F)cc1,1.1µM*,?,1.1µM*,/,/,/
O=C(NC[C@H]1C[C@@H]2CCN1C[C@@H]2CN1CCN(c2ccccc2)CC1)Nc1ccsc1,/,42%,/,/,/,/
O=S(=O)(NC[C@H]1C[C@@H]2CCN1C[C@@H]2CN1CCCC1)c1ccc(Cl)cc1,/,11%[176 µM],/,/,/,/
